Screening data (PubChem BioAssay)
TLR9-MyD88 inh: inhibitors of TLR9-MyD88 association in cells, primary screen, cell-based, CHO, BLA complementation, fluorescence | Toll-like receptor 9 (Homo sapiens) + Myeloid differentiation primary response protein … | CCF4 FRET ratio | inhibition, % at 4.98 µM | 340,000 tested, 0.21% active | AID 504734, 2011;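 active means inhibition above the mean over all tested compounds plus 3 SD, cut at about 21% in these data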;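 further: 0% = DMSO only wells and 100% = clavulanate BLA inhibitor control wells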
TLR4-MyD88 BLA: inhibitors of TLR4-MyD88 association in cells, primary screen, cell-based, HeLa CL3-4, BLA complementation, FRET ratio. 200,000 tested, 0.18% active. inhibition, % at 8.4 µM. HeLa CL3-4 TLR4/MyD88 BLA complementation; in the data active means inhibition above about 25%;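 further: 0% = vehicle and 100% = reference inhibitor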
HTR2A ag: mouse Htr2a agonists via beta-arrestin recruitment, primary screen, cell-based, luminescence | 5-hydroxytryptamine receptor 2A (Mus musculus), P35363 | CHO-K1 mHTR2A beta-arrestin complementation; percent of 30 µM serotonin response | activation, % at 7.6 µM | 360,000 tested, 0.66% active | AID 624169, 2012;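 active means activation above a run cutoff, the mean activation of all tested compounds plus 3 SD, cut at about 14% in these data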;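 further: 0% = plate median of compound wells and 100% = 30 µM serotonin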
Rtt109 HAT inh: inhibitors of C. albicans Rtt109/Vps75 HAT, primary screen, biochemical, ThioGlo CoA-SH fluorescence, plate reader; Histone acetyltransferase RTT109 (Candida albicans (strain SC5314 / ATCC MYA-2876)), …; purified Rtt109/Vps75, 4 h; inhibition, % at 34.9 µM; 330,000 tested, 0.16% active;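 active means inhibition of at least 50% in every replicate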
NOD2-RIPK2 inh: NOD2-RIPK2 binding disruptors in cells, primary screen, fluorescence, CHO cells, BLA complementation; CCF4 ratio; inhibition, % at 4.98 µM; 360,000 tested, 0.38% active; in the data active means inhibition above about 21%;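 further: 0% = vehicle only and 100% = reference blocker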
LANA-H2B inh: blockers of LANA interaction with H2A/H2B – biochemical, FP readout, HTS, primary screen | Protein LANA1 (Human herpesvirus 8 type P (isolate GK18)), Q9QR71 | cell-free LANA-H2A/H2B peptide, fluorescence polarization | inhibition, % (concentration not given with the values) | 320,000 tested, 0.6% active; in the data active means inhibition mostly above about 10%, no sharp cut-off; inactive means mostly below about 6.7%
NOD2 RIPK2 conf: NOD2-RIPK2 binding disruptors, retest, confirmation, fluorescence, CHO cells, BLA complementation, triplicate; CCF4 FRET; inhibition, % at 4.98 µM; shares compounds with NOD2-RIPK2 inh; AID 624370, 2012; 1,200 tested, 70% active;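 active means mean inhibition across replicates above a set limit taken from the earlier primary screen, cut at about 21% in these data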;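 further: 0% = DMSO-only wells and the high end = clavulanate BLA-blocked wells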
BLA counter: NOD2-RIPK2 counterscreen BLA reporter activity; shares compounds with NOD2-RIPK2 inh; CHO BLA reporter, CCF4 FRET ratio; inhibition, % at 4.98 µM; 1,200 tested, 57% active; AID 624371;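 active means mean inhibition above the low-control mean inhibition plus three low-control SD, cut at about 11% in these data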;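 further: 0% = DMSO only wells and 100% = clavulanate high control wells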
The depositor's hits bear a star; . = no result shown; + = active, no number; ! = not active in a repeat. Only some compounds are listed: those with a hit (about 1.8% of all), similar ones and a draw of the others.

SMILES	TLR9-MyD88 inh	TLR4-MyD88 BLA	HTR2A ag	Rtt109 HAT inh	NOD2-RIPK2 inh	LANA-H2B inh	NOD2 RIPK2 conf	BLA counter
O=C(CCl)c1ccc2c(c1)CCN2C(=O)C1CC1	.	19	.	.	.	-3	.	.
CCc1cccc(CC)c1N1C(=O)C2=C(SCCCS2)C1=O	16	.	0	.	40*	.	35*	38*
COc1ccc(-c2nc3c4ccccc4ccn3c2Cc2ccccc2C(F)(F)F)cc1OC	.	.	8	.	4	.	.	.
CCOC1=C2CN(S(=O)(=O)c3ccc(C)cc3)[C@H](c3ccccc3)C[C@H]2[C@H]2C(=O)N(c3ccccc3)C(=O)[C@H]2C1	.	.	-3	.	-7	.	.	.
O=C(NCc1ccccc1)C1Cc2c(-c3ccc4c(c3)OCO4)ccnc2O1 (stereo unspecified)	.	.	0	.	14	.	.	.
O=C(/C=C/c1ccncc1)c1ccc2c(c1)OCCO2	7	15	5	18	7	-3	.	.
CCOC(=O)CN(c1sc(C)c(C)c1C(=O)OCC)S(=O)(=O)c1ccc(C)cc1	1	.	-3	.	-4	.	.	.
CCOc1ccc(CCNC(=O)CS(=O)(=O)Cc2nc(-c3ccc(OC)cc3)oc2C)cc1	-13	.	3	21	-8	1	.	.
C=C1C(=O)OC2CC1C(O)CC(C)=CCCC(C)=CC(O)CC2C (stereo unspecified)	1	.	-5	-3	23*	.	19	13*
Cc1c(NC(=O)COC(=O)c2cccc(F)c2)c(=O)n(-c2ccccc2)n1C	3	.	4	.	-7	.	.	.
O=C(NCCO)C(=O)Nc1cc2c3c(c1)CCC(=O)N3CCC2	3	.	14	-1	-7	7	.	.
CC(=O)Nc1ccc(NC(=O)COc2ccc(-c3ccc(C#N)cc3)cc2)cc1	8	.	11	7	-7	3	.	.
COc1ccc(OCCN2CCC(C(=O)NC(c3ccc(C)cc3)c3ccccn3)CC2)cc1 (stereo unspecified)	.	.	-2	.	21*	.	-5	0
COc1ccc(C(=O)N/N=C/c2sc3ccccc3c2O)cc1	10	-1	-4	30	22*	+	10	10
COc1ccc2c(c1)OC[C@H]1[C@H]2N2C(=O)c3ccccc3NC(=O)[C@@]2(C)[C@H]1c1ccccc1	4	.	-3	-9	-6	1	.	.
COc1ccc2c(c1)CC(C1(O)C(=O)Nc3ccccc31)C2=O (stereo unspecified)	-2	4	-6	1	-5	-6	.	.
O=Nc1nc2ncccn2c1-c1ccccc1	0	.	-4	-13	0	.	.	.
O=C1CCC(=O)N1c1nc2n(n1)C(c1ccccc1)C=C(c1ccc(Br)cc1)N2 (stereo unspecified)	14	10	4	-493	39*	6	16	12*
Cc1cccc2c(N=O)c(O)n(CCc3ccccc3)c12	16	.	10	-2	26*	1	25*	14*
O=[N+]([O-])c1ccc(N/N=C/c2ccccc2)c(F)c1	17	17	-2	-12	24*	1	27*	30*
CCOC(=O)C1(C)CCCCN1C(=O)c1ccccc1OC (stereo unspecified)	.	.	-2	.	9	.	.	.
C=CCC1(CC=C)CC(Cc2cnccn2)N(C(=O)OC(C)(C)C)C1 (stereo unspecified)	-1	.	-1	.	4	.	.	.
O=C(O)CSc1cccc2cccnc12	-15	-5	1	2	-6	0	.	.
CCCC(=O)N1CCCC(C(=O)c2cccc(OC(C)C)c2)C1 (stereo unspecified)	-10	.	-3	0	-6	1	.	.
CN1C(=O)[C@H]2[C@@H](c3ccc(F)cc3)N3C(=O)c4ccccc4NC(=O)[C@@]3(C)[C@H]2C1=O	5	.	-3	-4	22*	5	-2	0
SMILES	TLR9-MyD88 inh	TLR4-MyD88 BLA	HTR2A ag	Rtt109 HAT inh	NOD2-RIPK2 inh	LANA-H2B inh	NOD2 RIPK2 conf	BLA counter
CC(C)CC(=O)Nc1ccnn1C1CCN(C(=O)c2ccc(Cl)cc2F)CC1	-4	.	-2	5	-12	-3	.	.
c1ccc(Cc2nnc3n2CCCCC3)cc1	-1	-2	-3	-5	-10	-9	.	.
CCOC(=O)[C@@H](C)N(Cc1ccc(OC)cc1)S(=O)(=O)N(Cc1ccccc1)[C@H](C(=O)OC)C(C)C	-3	.	7	5	-10	6	.	.
CCCCNc1c(-c2ccc(SC(C)CC)cc2)nc2ccccn12 (stereo unspecified)	10	.	0	-59	22*!	9	20	16*
Cc1ccc(C)c(N2CCN(C(=O)C3CCCN(c4ncnc5c4nc4n5CCCCC4)C3)CC2)c1 (stereo unspecified)	1	.	-1	-4	6	4	.	.
Cc1ccc(NC(=O)C2=C(c3ccccc3)S(=O)(=O)CCS2(=O)=O)cc1	9	14	0	.	56*	-1	78*	10
O=C(NCc1cccnc1)/C(=C\c1ccc(-c2ccc(Br)cc2)o1)S(=O)(=O)c1ccccc1	-6	9	-6	4	33*	0	30*	-1
C#CCOCCOCCOCCNc1nc(N2CCN(C(=O)[C@H](CCC(=O)O)n3cc([C@@H](N)CCCCN)nn3)CC2)nc(N2CCN(C(=O)[C@H](CCCCN)n3cc([C@@H](N)CC(N)=O)nn3)CC2)n1	-1	.	6	-1	-13	2	.	.
O=C1C(F)=CC(COC(c2ccccc2)(c2ccccc2)c2ccccc2)OC1n1cc(F)c(=O)[nH]c1=O (stereo unspecified)	-3	.	-7	-13	30*	.	58*	24*
CC1(c2ccc3ccccc3c2)NC(=O)N(CC(=O)N2CCCC(C(F)(F)F)C2)C1=O (stereo unspecified)	8	.	2	7	28*	11	0	-2
O=C(Nc1ccc2ccccc2c1)C(c1ccc(C(F)(F)F)cc1)n1c(=O)c(-c2cc3ccccc3[nH]2)nc2ccccc21 (stereo unspecified)	.	.	-6	.	46*	.	40*	65*
O=c1c2ccc(F)cc2sn1-c1ccccc1	14	.	8	.	36*	.	46*	8
COc1ccc(C=NNc2ccc([N+](=O)[O-])cn2)cc1	-1	.	0	3	2	.	.	.
CCO[C@H]1OC(C(=O)NCc2ccccc2)=C[C@@H](c2ccc(Br)cc2)[C@@H]1CCCO	0	3	5	5	29*	0	-20	-5
